# Measurements: ChEMBL document CHEMBL1201862, “PubChem BioAssay data set” (2004)
# In all, about 400,000 compounds went through this assay and about 2,100 (0.53%) were called active. Roughly 14% stayed inconclusive and do not appear here. How the calls were made is not given here. This excerpt belongs to a sample that is enriched for actives.
# Molecular target: Ataxin-2 (Homo sapiens) (UniProt Q99700)
# Assay: qHTS for Inhibitors of ATXN expression.
# Assay type: functional
# Ataxin-2 (Homo sapiens), sequence (Q99700 whole entry): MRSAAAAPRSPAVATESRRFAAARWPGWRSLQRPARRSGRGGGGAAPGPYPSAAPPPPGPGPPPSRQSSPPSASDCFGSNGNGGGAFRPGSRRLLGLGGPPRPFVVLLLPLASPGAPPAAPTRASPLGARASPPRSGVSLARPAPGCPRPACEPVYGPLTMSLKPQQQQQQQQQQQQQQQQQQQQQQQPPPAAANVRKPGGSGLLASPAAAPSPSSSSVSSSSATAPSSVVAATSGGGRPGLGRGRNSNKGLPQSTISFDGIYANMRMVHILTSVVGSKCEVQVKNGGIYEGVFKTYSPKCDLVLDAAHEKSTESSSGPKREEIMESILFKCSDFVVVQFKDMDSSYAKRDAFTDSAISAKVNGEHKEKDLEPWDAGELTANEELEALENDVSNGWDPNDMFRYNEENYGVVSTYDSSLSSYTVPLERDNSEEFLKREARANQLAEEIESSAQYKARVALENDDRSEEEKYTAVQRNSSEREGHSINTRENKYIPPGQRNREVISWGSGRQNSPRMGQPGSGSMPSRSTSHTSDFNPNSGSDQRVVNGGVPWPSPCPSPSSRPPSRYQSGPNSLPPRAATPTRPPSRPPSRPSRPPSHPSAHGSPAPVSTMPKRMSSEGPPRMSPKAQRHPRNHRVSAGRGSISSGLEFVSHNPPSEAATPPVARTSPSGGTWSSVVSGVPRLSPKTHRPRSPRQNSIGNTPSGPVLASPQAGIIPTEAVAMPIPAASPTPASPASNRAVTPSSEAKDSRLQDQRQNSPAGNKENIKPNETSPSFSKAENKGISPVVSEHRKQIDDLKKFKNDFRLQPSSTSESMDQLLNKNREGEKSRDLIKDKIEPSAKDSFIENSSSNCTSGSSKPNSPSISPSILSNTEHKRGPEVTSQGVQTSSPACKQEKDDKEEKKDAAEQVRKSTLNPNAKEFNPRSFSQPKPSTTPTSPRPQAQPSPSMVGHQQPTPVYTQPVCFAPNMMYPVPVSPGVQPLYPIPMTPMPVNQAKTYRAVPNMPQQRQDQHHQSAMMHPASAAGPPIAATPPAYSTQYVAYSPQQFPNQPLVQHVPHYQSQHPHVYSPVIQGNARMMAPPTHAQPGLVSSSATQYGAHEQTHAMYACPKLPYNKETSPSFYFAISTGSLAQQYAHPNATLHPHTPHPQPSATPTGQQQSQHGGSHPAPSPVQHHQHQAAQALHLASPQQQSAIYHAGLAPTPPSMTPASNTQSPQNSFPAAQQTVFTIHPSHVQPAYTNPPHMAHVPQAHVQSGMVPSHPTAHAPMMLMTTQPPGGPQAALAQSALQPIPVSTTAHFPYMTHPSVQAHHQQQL
row,SMILES,Potency
1,Cn1cnc([N+](=O)[O-])c1S(=O)(=O)Oc1ccc(Cl)cc1,31.6 µM (active)
2,Cc1cccn2c(=O)c3cc(C#N)c(=O)n(Cc4cccnc4)c3nc12,inactive
3,C=C1c2ccccc2N=C(S)N1Cc1ccc2c(c1)OCO2,inactive
4,Cc1cc(NC(=O)CSc2nc3c(cc2C#N)CCCC3)no1,inactive
5,CN(C)CCCn1c(N)c(C#N)c2nc3ccccc3nc21,inactive
6,O=C(O)c1ccc2c(c1)ncn2C1CCCC1,inactive
7,CCOc1ccc(C(CC(=O)O)NC(=O)C(c2ccccc2)c2ccccc2)cc1OC (stereo not drawn),inactive
8,Cc1nc2c(o1)C(=O)c1ccccc1C2=Nc1ccccc1,31.6 µM (active)
9,CN(C(=O)COC(=O)c1cccnc1O)C1CCCCC1,inactive
10,C/C(=N\c1ccc(C)cc1C)c1sc2ccccc2c1O,inactive
11,CN(C)c1ccc2c(O)ccnc2c1,inactive
12,O=C(COc1ccc(S(=O)(=O)N2CCOCC2)cc1Cl)NCc1ccc2c(c1)OCO2,inactive
13,CC[C@H](C)/C=C/C1=CC2=C(Cl)C(=O)[C@@]3(C)OC(=O)C(C(=O)[C@H](C)[C@@H](C)O)=C3C2=CO1,11.9 µM (active)
14,O=C(/C=C\Nc1ccccc1Br)c1ccc2c(c1)OCO2,inactive
15,Cc1cnc2c(c1)C(=O)c1ccccc1-2,inactive
16,CCOC(=O)c1cc2c(=O)n3cccc(C)c3nc2n(CCOC)/c1=N\C(C)=O,inactive
17,c1ccc(-c2nc(CN3CCN(c4ccccn4)CC3)c[nH]2)cc1,inactive
18,CCN(CC)c1cc(C)c2cc(NC(=O)c3cc(OC)cc(OC)c3)ccc2n1,35.5 µM (active)
19,COc1ccc2ccc3cccc[n+]3c2c1,inactive
20,COc1ccc(CC(=O)Nc2ccc3nc(Nc4cccc(Cl)c4)cc(C)c3c2)cc1OC,inactive
21,CC(Oc1cc(F)ccc1[N+](=O)[O-])C(=O)Nc1ccc(S(=O)(=O)N2CCCC2)cc1 (stereo not drawn),inactive
22,Oc1cccc(Nc2c3ccccc3nc3ccccc23)c1,inactive
23,COC(=O)c1ccc(COc2ccccc2OC)o1,inactive
24,CN(C)c1ccc(/C=C/c2ccc3ccccc3n2)cc1,inactive
25,Nc1nnc(SCC(=O)NNC(=O)c2ccc([N+](=O)[O-])cc2)s1,inactive

row,SMILES,Potency
1,Cc1cccc(NC(=O)C(C)Oc2ccc(C)nc2[N+](=O)[O-])c1 (stereo not drawn),inactive
2,COc1cccc(C=C(C(C)=O)C(=O)c2ccccc2)c1,31.6 µM (active)
3,CC(C)Cc1ccc(C(C)/C=C2/CCC(CN3CCCCC3)C2=O)cc1 (stereo not drawn),35.5 µM (active)
4,COc1cccc(N(CC(=O)N2CCCCCC2)S(C)(=O)=O)c1,inactive
5,CCOC(=O)c1cc2c(=O)n3ccccc3nc2n(CC2CCCO2)/c1=N\C(=O)c1ccccc1OCC (stereo not drawn),inactive
6,O=C(C=Cc1cccnc1)c1ccccc1,39.8 µM (active)
7,C/C(=N\NC(=O)C1COc2ccccc2O1)c1ccc(N2CCOCC2)cc1 (stereo not drawn),inactive
8,O=C(COc1ccc(F)cc1Cl)NC1CCCCCC1,inactive
9,Nc1ccc(-c2cc3ccccc3oc2=O)cc1,inactive
10,COc1ccc(/C=C2\SC(=S)N(CC(=O)NNC(=O)c3ccncc3)C2=O)cc1,inactive
11,C=C1C(=O)[C@]23C[C@H]1CCC2[C@@]1(C)C(C[C@@H]3O)[C@](C)(C(=O)OC)CC[C@@H]1O (stereo partly drawn),35.5 µM (active)
12,CS(=O)(=O)c1sc2nc(-c3ccccc3)cc(-c3ccccc3)c2c1N,inactive
13,Cc1cccc(OCCCC(=O)N2CCCCCC2)c1C,inactive
14,O=C(NCc1ccc2c(c1)OCO2)c1ccc(Cl)s1,inactive
15,CCCn1c(=N)c(C#N)cc2c(=O)n3ccccc3nc21,inactive
16,NNC(=O)c1sccc1OCc1ccc(Cl)cc1Cl,inactive
17,CC(C)(C)OC(=O)[C@H](Cc1ccccc1)NC(=O)c1[nH]cnc1C(=O)Nc1ccc(Cl)cc1,39.8 µM (active)
18,O=C(CCS(=O)(=O)c1ccccc1)N(CCCN1CCOCC1)c1nc2c(F)cccc2s1,31.6 µM (active)
19,CCOC(=O)C1CCN(C(=O)C(C)Oc2ccc(Br)cc2)CC1 (stereo not drawn),inactive
20,CCCCNc1c(-c2ccc(OC)c(SC(C)CC)c2)nc2cnccn12 (stereo not drawn),inactive
21,CCOC(=O)c1cc2c(=O)n3ccccc3nc2n(CC(C)C)/c1=N\C(=O)C(C)Oc1ccccc1 (stereo not drawn),inactive
22,CCN1C(=O)/C(=C/C2=Cc3ccccc3OC2C)SC1=S (stereo not drawn),inactive
23,O=[N+]([O-])c1ccc(Nc2nc(N3CCOCC3)nc(N3CCOCC3)n2)cc1,inactive
24,CCCCN1CCc2c1nc1ccc(Br)cc1c2N,31.6 µM (active)
25,CCOc1ccc(C(=O)Oc2cc(C)nc(O)c2[N+](=O)[O-])cc1OCC,inactive

row,SMILES,Potency
1,OC[C@@H]1[C@@H](c2ccccc2)C(c2ccccc2)=NN1c1ccccc1,inactive
2,CC1CCCCC12NC(=O)N(CC(=O)OCc1cccc(F)c1)C2=O (stereo not drawn),inactive
3,Cc1cc(F)ccc1S(=O)(=O)Nc1ccc2c(c1)CCCN2C(=O)c1cccs1,39.8 µM (active)
4,COc1ccc2oc3cc(NCCN(C)C)ccc3c(=O)c2c1,inactive
5,Cc1cc(Br)ccc1SCC(=O)OCC(O)=C(C#N)c1nc2ccccc2[nH]1,39.8 µM (active)
6,CCn1c(=N)c(S(=O)(=O)c2ccccc2)cc2c(=O)n3ccccc3nc21,inactive
7,CCNc1nc2nc3ccc(C)cn3c(=O)c2cc1C(=O)NCC1CCCO1 (stereo not drawn),inactive
8,CCCn1c(CC)nc([N+](=O)[O-])c1S(=O)(=O)c1ccccc1,35.5 µM (active)
9,Cc1ccc(C)c(N(C)S(=O)(=O)c2ccc3[nH]cc(C(=O)NC4CCCC4)c(=O)c3c2)c1,28.2 µM (active)
10,Cc1ccc2nc(-c3ccc(NS(=O)(=O)c4c(C)n(C)c(=O)n(C)c4=O)cc3)sc2c1,inactive
11,Cc1cc(C(=O)Nc2ccc(Cl)c(S(=O)(=O)N3CCOCC3)c2)c2ccccc2n1,inactive
12,O=C(CCl)N1N=C(c2ccco2)CC1c1cccs1 (stereo not drawn),17.8 µM (active)
13,c1cc(SC2CCCCC2)cc(-c2nc3cnccn3c2NC2CCCCC2)c1,inactive
14,CC(NC(=O)/C(C#N)=C/c1ccc(OCC(=O)O)cc1)c1ccccc1 (stereo not drawn),inactive
15,Cc1ccc(NC(=O)CN2C(=O)S/C(=C\c3ccc(-c4cccc(C(=O)O)c4C)o3)C2=O)cc1C,inactive
16,O=C1N/C(=C/c2cccn2-c2ccc(F)cc2)C(=O)N1Cc1ccccc1,inactive
17,Fc1ccc2cnc(-c3ccccc3)c(-c3cc(C(F)(F)F)cc(C(F)(F)F)c3)c2c1,35.5 µM (active)
18,COc1ccc(OC)c(/C=C2\Oc3cc(OCC(=O)N4CCC(C(=O)O)CC4)ccc3C2=O)c1,inactive
19,O=c1c2ccccc2n(CC(O)CN2CCOCC2)c2ccccc12 (stereo not drawn),inactive
20,CC(CN1CCCCC1)OC(=O)c1ccco1 (stereo not drawn),inactive
21,Cc1cccc2c(=O)n(C(=O)c3ccccc3)c(N)nc12,inactive
22,CC(C)CC(N)c1csc(Nc2cc(Oc3ccccc3)ncn2)n1 (stereo not drawn),39.8 µM (active)
23,CN(C)CCCN(C(=O)/C=C/c1cccs1)c1nc2ccc(F)cc2s1,39.8 µM (active)
24,O=C(/C=C/c1cc(Br)ccc1O)c1ccco1,39.8 µM (active)
25,CCc1ccc(-c2cc(C(F)(F)F)n3nc(C(=O)Nc4c(C)nn(Cc5ccccc5Cl)c4C)cc3n2)s1,inactive

row,SMILES,Potency
1,CC(C)C(=O)NNC(=O)CSc1nnc(-c2ccccc2)c(-c2ccccc2)n1,inactive
2,COc1ccc(NC(=O)c2sc3nc(C)c(C(=O)Nc4ccc(C)cc4C)c(-c4ccccc4Cl)c3c2N)cc1,inactive
3,Cc1ccc(OCCn2cnc(Cl)c2Cl)cc1,inactive
4,CCOc1ccc(-c2cnc3ccccc3n2)cc1,inactive
5,COc1ccc(Cn2c(SCC#N)nc3ccc(N4CCOCC4)cc3c2=O)cc1,inactive
6,COC(=O)c1ccc(C(=O)OC)c(NC(=S)N2CCN(c3ccccc3F)CC2)c1,inactive
7,CCOC(=O)c1c(NC(=O)COc2ccccc2OCC)sc2c1CC(C)(C)NC2(C)C,39.8 µM (active)
8,Cc1ccc(C2(c3ccc(C)cc3)CC2C(=O)Nc2ccc([N+](=O)[O-])cc2O)cc1 (stereo not drawn),20 µM (active)
9,O=C(NC(=S)NCc1ccco1)c1ccc(Br)cc1,inactive
10,CC1CCCCC1NC(=O)CCn1c(=S)[nH]c2ccccc2c1=O (stereo not drawn),inactive
11,O=C1c2ccccc2-c2ncnc3c(N4CCOCC4)cc(N4CCOCC4)c1c23,17.8 µM (active)
12,N#CC1=C(N)N2C(=C(C#N)C1c1cccc(Br)c1)Nc1ccccc12 (stereo not drawn),inactive
13,N=c1c(C(=O)NC2CCCC2)cc2c(=O)n3ccccc3nc2n1CC1CCCO1 (stereo not drawn),inactive
14,COc1ccc(C(=O)Nc2nc3n(n2)C(c2ccc(F)cc2)C=C(c2ccc(Cl)cc2)N3)cc1 (stereo not drawn),inactive
15,CCCn1c(=N)c(C(=O)NC2CCCC2)cc2c(=O)n3cccc(C)c3nc21,inactive
16,C=CCNC(=S)N/N=C/c1ccc(-c2ccc(OC)cc2)o1,inactive
17,Cc1c(O)c(CN2CCCCC2)cc2c3c(c(=O)oc12)CCC3,inactive
18,O=C(c1cc2c(=O)n3ccccc3nc2s1)N1CCN(Cc2ccc3c(c2)OCO3)CC1,inactive
19,COc1ccccc1C1CN(c2ccc(F)cc2F)N=C1c1cccs1 (stereo not drawn),inactive
20,COC(=O)[C@]12CCCCC=C1N(Cc1cccc3ccccc13)C(=O)[C@H](CC(=O)N1CCN(C(=O)c3ccco3)CC1)C2,22.4 µM (active)
21,COc1ccc2nc(-c3ccco3)c(-c3ccco3)nc2c1,inactive
22,c1cncc(-c2nc(N3CCOCC3)c3c4c(sc3n2)CCC4)c1,inactive
23,CC(C)(C)c1ccc(OCC(=O)Nc2ccc3c4c(cccc24)C(=O)NC3=O)cc1,inactive
